Hits are enriched below; roughly 18% of the tested compounds scored in any of these assays.
DT40 TDP1 CPT: DT40-hTDP1 cell growth loss with CPT. chicken DT40 Tdp1-/-;hTDP1 cells + 20 nM CPT, ATP luminescence, 48 h. Potency, µM (doses to about 46.2 µM), without a hit: at the top dose activity change, negative = growth inhibition, usual class: inhibitors. hit rate 12% among 420,000; note: potency is the fitted concentration of half-maximal effect; nearly all actives have a fitted effect of over 55% in size
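Cell growth measured by CellTiter-Glo luminescence after a minimum 48 h, 37 C compound exposure with 20 nM CPT in Tdp1-knockout DT40 cells stably expressing hTDP1, seeded 400/well; qHTS titration format.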
RORg inh: blocks mouse ROR gamma transcriptional activity; Potency, µM (series often up to 53.6 µM), inactives show at the highest dose activity change, negative = inhibition, hits mostly inhibitors; hit rate 5.4% among 310,000; P51450; Drosophila S2 Gal4-RORgamma UAS-luciferase reporter, 20 h; note: potency is the fitted concentration of half-maximal effect; nearly all actives have a fitted effect of over 60% in size
Target sequence (P51450 whole entry, looked up, the tested form may be a part): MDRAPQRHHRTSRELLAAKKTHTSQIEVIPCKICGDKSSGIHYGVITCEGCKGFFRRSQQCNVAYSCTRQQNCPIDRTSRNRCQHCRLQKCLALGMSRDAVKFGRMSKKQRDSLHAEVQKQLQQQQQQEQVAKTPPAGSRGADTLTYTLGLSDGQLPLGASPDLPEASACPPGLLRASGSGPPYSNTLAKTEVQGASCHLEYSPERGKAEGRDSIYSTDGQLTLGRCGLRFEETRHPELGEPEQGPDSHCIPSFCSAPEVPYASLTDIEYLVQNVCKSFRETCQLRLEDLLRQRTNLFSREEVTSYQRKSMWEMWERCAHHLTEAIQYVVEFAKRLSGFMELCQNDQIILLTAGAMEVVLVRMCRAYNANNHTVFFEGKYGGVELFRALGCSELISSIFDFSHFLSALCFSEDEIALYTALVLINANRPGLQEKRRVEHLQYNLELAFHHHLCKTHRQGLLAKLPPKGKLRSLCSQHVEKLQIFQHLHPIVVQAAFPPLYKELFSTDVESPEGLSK
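Luciferase reporter read in Schneider cells carrying Gal4-RORγ (mouse) and UAS-Photinus luciferase; cells given compound 1 h before 700 uM copper sulfate induction, then incubated 20 h at ambient temperature.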
DT40 TDP1 no CPT: qHTS for Inhibitors of human tyrosyl-DNA phosphodiesterase 1 (TDP1): qHTS in cells in absence of CPT. DT40 Tdp1-/- hTDP1 cells, no CPT, ATP luminescence, 48 h. Potency, µM (highest dose often 46.2 µM), for the others: at the highest dose activity change, negative = growth inhibition, actives largely listed as inhibitors. hit rate 15% among 420,000. AID 686978, 2013; note: potency is the fitted concentration of half-maximal effect; nearly all actives have a fitted effect of over 55% in size
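Readout: luminescence from CellTiter-Glo after 30 min in the dark at RT. Cells: DT40 Tdp1-/- with stable hTDP1, 400/well. Exposure: compounds alone, ≥48 hr, 37 °C.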
VP16 counter: inhibits Gal4-VP16 luciferase reporter, ROR gamma counter-screen; Drosophila S2 Gal4-VP16 UAS-luciferase, luminescence, 20 h; Potency, µM (titrated, usually from 53.6 µM), for the others: top-dose activity, negative = inhibition, hits mostly inhibitors; hit rate 3.5% among 310,000;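 note: Gal4-VP16 expression switched on by copper sulfate through the metallothionein promoter; potency is the fitted concentration of half-maximal effect; nearly all actives have a fitted effect of over 50% in size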
LDHA inh: LDHA (human) enzyme inhibition | purified LDHA, NADH/diaphorase-resazurin fluorescence; stronger effect = lower value | hit rate 0.15% among 480,000 | activity change, % (values are at about 110 or 230 µM) | P00338; in the data active = activity change below about -30%; inconclusive = mostly about -25% to -30%;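 note: plate controls were DMSO wells for no effect and wells without enzyme for full effect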
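Enzyme activity of human lactate dehydrogenase 5 (2 nM; 0.06 mM NADH, 0.2 mM pyruvate, 5 min, RT) is measured via a resazurin/diaphorase fluorescence readout of residual NADH.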
IL-1B inflam inh: inflammasome signaling inhibition, IL-1 beta readout | THP-1 LPS/ATP IL-1B secretion, AlphaLISA, 16 h; stronger effect = lower value | activity change, % at 57.5 µM | hit rate 4.7% among 360,000 | AID 743279; in the data active = activity change below about -50%; inconclusive = mostly about -30% to -49%
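THP-1 cells pretreated 1 hr with compounds (up to 57.5 uM final), then stimulated with LPS (250 ng/mL final) plus ATP (1.25 mM final); secreted IL-1B measured by AlphaLISA after 16 hr, decreased signal indicating inhibition.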
The depositor's hits bear a star; ? = inconclusive; · = not tested or not shown; [ ] = another dose, or the depositor's remark. Unless noted, calls come from the whole dose curve; as a rule, active = well fitted curve in the direction sought with a large enough effect; inconclusive = small, poorly fitted or top-dose-only effect, or another doubt; inactive = no such curve, though single readings can be large; an effect the other way counts as inactive or inconclusive. Unless noted, % is set by controls: 0 for no effect and ±100 for the full control effect.

SMILES	DT40 TDP1 CPT	RORg inh	DT40 TDP1 no CPT	VP16 counter	LDHA inh	IL-1B inflam inh
CCc1nnsc1C(=O)N(C)CCOc1ccc(C)cc1	·	·	·	·	-5	·
CN(C)CCCNC(=O)C[C@H]1C[C@H](C(=O)N2CCCCC2)[C@@]2(C)c3[nH]c4ccc(Cl)cc4c3CCN2C1=O	?	·	?	·	-4	-12
NNS(=O)(=O)c1ccc2c(c1)Cc1cc(S(=O)(=O)NN)ccc1-2	4%	14%	-8%	-7%	-35*	-6
CCOc1ccc(NC(=S)Nc2ccc3nsnc3c2)cc1	5.8µM*	-91%	8.2µM*	?	16	3
Cc1ccc(NC(=O)C(C)C)cc1Cl	·	·	·	·	-11	·
COc1cccc(C(C)(O)c2nc(-c3cccc(C(C)C)c3)cs2)c1 (stereo unspecified)	?	·	23µM*	·	-1	-83*
COc1ccc(NC(=O)c2c(NCc3sccc3C)sc3c2CCCCC3)c(OC)c1	3.3µM*	·	3.3µM*	·	14	·
COC(=O)c1ccc(C23CC4(C2)[C@H](CN(C)[C@@H]4c2ccccc2)C3c2ccccc2)cc1 (stereo partly specified)	?	40%	?	-4%	0	11
COC(=O)c1ccc2nc(NC(=O)C3CC3)sc2c1	-18%	8.9µM*	?	?	-9	19
CCC(C(=O)NCCCN1CCN(CCCNC(=O)C(CC)c2ccccc2)CC1)c1ccccc1 (stereo unspecified)	-18%	14%	?	6%	-4	-4
O=C(c1ccccc1)N1CCCCC1	-5%	·	1%	·	0	16
O=C1[C@@H]2C(c3cccnc3)=NO[C@@H]2C(=O)N1c1ccc2ccccc2c1	6.5µM*	-6%	18µM*	-11%	2	·
O=C(N/N=C/c1ccc([N+](=O)[O-])cc1)c1cccnc1	-21%	?	-23%	2%	-1	9
CC(C)=CC1C(C(=O)NC23CC4CC(CC(C4)C2)C3)C1(C)C (stereo unspecified)	·	·	·	·	2	·
COc1ccc(Cl)cc1C(=O)NNC(=S)NC1CCCCC1	-9%	0.25µM*	?	?	-17	33
Nc1nccnc1C(=O)NCc1ccccc1CN1CCCCC1	·	·	·	·	-1	·
C/C(=C\C(=S)Nc1ccccc1)Nc1ccc2ccccc2c1	18µM*	5.6µM*	?	3.5µM*	18	10
Cc1ccc(NC(=O)C2CCN(C(=O)c3cnn(-c4ccccc4)c3-n3cccc3)CC2)cc1	?	·	13µM*	·	-1	·
COc1ccccc1NS(=O)(=O)c1ccc2nc(CCl)[nH]c2c1	?	11%	?	?	6	5
O=C(NC(=S)Nc1ccccc1Cl)C1CC1	-11%	?	11%	11µM*	-17	14
COc1ccc(/C=C\c2onc(C)c2S(=O)(=O)N2CCC(C(=O)Nc3ccc(C)cc3C)CC2)cc1	?	·	?	·	1	·
O=S(=O)(NC1CCN(S(=O)(=O)c2cc(C(F)(F)F)ccc2Cl)CC1)c1cccs1	·	·	·	·	-3	·
Cc1ccc(-n2cc(C(=O)N3CCC(NC(=O)OC(C)(C)C)CC3)nn2)cc1C	·	·	·	·	5	·
CCn1c2ccccc2c2cc(/C=N/n3cnnc3)ccc21	18µM*	-2%	-30%	?	-10	-59*
COc1ccc(C2NC(=O)c3c(sc4c3CCN(C)C4)N2)cc1O (stereo unspecified)	-14%	·	7%	·	4	·
SMILES	DT40 TDP1 CPT	RORg inh	DT40 TDP1 no CPT	VP16 counter	LDHA inh	IL-1B inflam inh
Cc1cccc(C)c1NC(=O)C1(NC=O)CCCCC1	·	·	·	·	-20	·
O=C(NC1(C(=O)O)CCCCC1)C1CCC1	·	·	·	·	0	·
Cc1cc(C2=NNC(=NC3CC3)SC2)c(C)n1-c1ccccc1	?	2.5µM*	23µM*	6.3µM*	1	-7
N#Cc1ccccc1NC(=S)NC(=O)C1CCC1	-26%	?	4%	-6%	0	10
CCc1nn2c(=O)cc(COC(=O)c3cccc(NC(=O)c4ccccc4C)c3)nc2s1	21µM*	·	15µM*	·	-6	·
CCOC(=O)c1cnc2cc(Cl)c(OC)cc2c1NCC1CCCO1 (stereo unspecified)	?	-29%	15µM*	-2%	-3	?
Cc1ccc(S(=O)(=O)N2CCN(Cc3cc(=O)n4nc(-c5ccccc5Cl)sc4n3)CC2)cc1	-2%	·	-17%	·	-3	·
O=C(c1cc(COc2ccc(F)cc2Cl)on1)N1CCCCCC1	?	37%	?	-3%	-1	-7
CCC(C)N[C@H]1CS(=O)(=O)C[C@@H]1S(=O)(=O)c1ccccc1 (stereo partly specified)	·	·	·	·	0	·
CCC(=O)N1CCc2cc(S(=O)(=O)CCC(=O)Nc3nc(C)cs3)ccc21	?	0%	?	-11%	1	-58*
CCOC(=O)N1CCN(S(=O)(=O)N2CCCC(C(=O)NCCc3ccc(Cl)cc3)C2)CC1 (stereo unspecified)	?	43%	?	-4%	-3	0
CC(C)(C)NS(=O)(=O)c1ccc2nc(NC(=O)Cc3cccs3)sc2c1	?	?	15µM*	-1%	-7	-29
CN(c1ccccc1)S(=O)(=O)c1cccc(NC(=O)CSc2nnc(C3CC3)n2C)c1	-16%	·	-15%	·	-1	16
Cc1cc(NS(=O)(=O)c2ccc3nc(-c4ccccc4)[nH]c3c2)ccc1Br	?	·	15µM*	·	2	·
c1ccc(-c2nn3c(Cn4cnc5ccccc54)nnc3s2)cc1	?	0.071µM*	?	12%[0.365 µM]	-7	-1
CC1=CC(=NOC(=O)c2cccc([N+](=O)[O-])c2)C=C(C)C1=O	18µM*	?	12µM*	?	9	-85*
